Hits are enriched below; roughly 4.5% of the tested compounds scored in any of these assays.
HEK293 cAMP ctrl: parental HEK293 cAMP activation (counter-screen). Potency, µM (top dose mostly 57.1 µM), for the others: at the highest dose activation, hits mostly activators. 2.5% of 73,000 active. parental HEK293 CNG cAMP sensor, membrane potential fluorescence; also: % of control where 0% means no effect; nearly all actives have a fitted effect of over 55% in size
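Parental HEK 293 cells stably expressing a cAMP-gated CNG channel were loaded with membrane potential dye containing 100 uM RO 20-1724 for 60 min. Compound added for 30 min; depolarization read as fluorescence intensity at 590 nm.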
GBA activity: human lysosomal glucosylceramidase modulation; purified enzyme, resorufin glucoside fluorescence (screen aimed at inhibitors), 20 min; Potency, µM; 1.1% of 48,000 active; AID 360; in the data active = potency below about 15 µM; inconclusive = mostly about 16 µM to 33 µM;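 also: the screen sought inhibitors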
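Compounds titrated against 0.2 nM normal enzyme, 30 uM resorufin beta-D-glucopyranoside substrate, citrate/phosphate buffer with taurocholate and tween-20, pH 5.9. Reaction ran 20 min at room temperature; fluorescence (Ex 548/Em 600) gave AC50.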
Casp7 inh: allosteric or competitive inhibitors of human caspase-7; recombinant caspase-7, Ac-DEVD-AFC fluorescence rate; Potency, µM (doses to about 57.5 µM), for inactives: at the top dose activity change, negative = inhibition, actives largely listed as inhibitors; 0.02% of 75,000 active; active = well fitted inhibition curve with a large enough effect in the main read-out, with a control signal flat, not every such curve was filed as active; inconclusive = small, poorly fitted or top-dose-only effect, or a change in a side signal; also: % of control where 0% means no effect
Target sequence (P55210 24-198 limits assumed): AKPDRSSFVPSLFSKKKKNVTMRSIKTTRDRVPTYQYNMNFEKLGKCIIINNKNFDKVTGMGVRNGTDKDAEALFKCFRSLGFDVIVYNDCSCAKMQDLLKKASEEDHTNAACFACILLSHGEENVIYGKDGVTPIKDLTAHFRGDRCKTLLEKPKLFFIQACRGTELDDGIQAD
Target sequence (P55210 207-303 limits assumed): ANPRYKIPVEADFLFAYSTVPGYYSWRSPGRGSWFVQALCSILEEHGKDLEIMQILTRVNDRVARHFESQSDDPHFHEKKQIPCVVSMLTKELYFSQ
TSHR agonist: agonists of human thyroid stimulating hormone receptor; P16473; HEK293-CNG-TSHR cells (CNG channel as cAMP sensor), membrane potential dye, cAMP; Potency, µM (series often up to 57.1 µM), for inactives: at the top dose activation, hits mostly activators; 0.48% of 73,000 active; AID 926; active = well fitted activation curve with a large enough effect in the main read-out, with a control signal flat, not every such curve was filed as active; inconclusive = small, poorly fitted or top-dose-only effect, or a change in a side signal; inactive = no such curve, though single readings can be large or run the other way; % of control where 0% means no effect;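 also: the control signal comes from parental cells without the receptor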
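cAMP rise detected as CNG-channel membrane depolarization by fluorescent dye (emission 590 nm), 30 min after compound, following 60 min dye loading containing 100 uM RO 20-1724 at room temperature. Cells: TSHR/CNG HEK 293, with parental CNG HEK 293 as control.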
Casp1 inh: blocks human caspase-1 allosterically or competitively | 0.03% of 75,000 active | Caspase-1 enzyme, Ac-WEHD-AFC fluorogenic rate | AID 900 | Potency, µM (titrated, usually from 57.5 µM), without a hit: at the top dose activity change, negative = inhibition, actives largely listed as inhibitors;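 also: plate controls were vehicle for no effect and no substrate for full effect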
Target sequence (P29466 120-297 limits assumed): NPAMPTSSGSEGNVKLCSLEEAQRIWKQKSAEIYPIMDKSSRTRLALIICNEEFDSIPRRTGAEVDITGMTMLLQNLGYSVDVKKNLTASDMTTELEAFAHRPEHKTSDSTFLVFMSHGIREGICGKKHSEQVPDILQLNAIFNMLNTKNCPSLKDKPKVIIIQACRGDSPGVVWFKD
Target sequence (P29466 317-404 limits assumed): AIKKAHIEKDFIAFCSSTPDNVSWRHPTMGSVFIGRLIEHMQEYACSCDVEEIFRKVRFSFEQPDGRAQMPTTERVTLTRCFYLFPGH
ERK AVP block: inhibitors of vasopressin-stimulated ERK signaling pathway; HEK293-V1b, vasopressin-stimulated pERK AlphaScreen; Potency, µM (titrated, usually from 57.5 µM), for the others: top-dose activity, negative = inhibition, most hits filed as inhibitors; AID 995; 0.99% of 72,000 active; also: % is scaled to controls: 0 for no effect and ±100 for the full control effect; nearly all actives have a fitted effect of over 55% in size
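HEK293 cells stably expressing V1b receptor, seeded overnight in 1% FBS, were treated with compounds for 30 min at 37C, then stimulated 5 min with 25 nM vasopressin; phospho-ERK read by AlphaScreen SureFire after lysis.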
An asterisk follows results filed as active; i = inactive; ? = inconclusive; . = no result given; [ ] = another dose, or the depositor's remark. Unless noted, calls follow the shape of the dose curve; as a rule, active = well fitted curve in the direction sought with a large enough effect; inconclusive = small, poorly fitted or top-dose-only effect, or another doubt; inactive = no such curve, though single readings can be large; an effect the other way counts as inactive or inconclusive. Potency is read from the fitted curve at half-maximal effect.

SMILES | HEK293 cAMP ctrl | GBA activity | Casp7 inh | TSHR agonist | Casp1 inh | ERK AVP block
COCCNC(=O)c1ccccc1-c1nc(-c2ccccc2OC)no1 | 6.3% | >76.9 | -4.7% | 17.6% | 2.4% | -27.5%
CC1(C(=O)NCc2cc(F)cc(C(F)(F)F)c2)C=CC2(CCCCC2)N1C(=O)c1ccccc1 (stereo not given) | 17.1% | . | -3.8% | 15.2% | 2.6% | 31.8%
CC(C)(C)NC(=O)C(c1ccncc1)N(Cc1cccs1)C(=O)Cn1nnc(-c2cccs2)n1 (stereo not given) | 20µM* | ? | -3.8% | ? | -3.1% | -4.2%
CCc1ccc(NS(=O)(=O)c2ccc(Cl)cc2OC)cc1 | -8.3% | . | -3.6% | -17.9% | -2.9% | .
CN1C[C@@H](C(=O)N[C@]2(C)O[C@]3(O)[C@H]4CCCN4C(=O)[C@H](Cc4ccccc4)N3C2=O)C[C@H]2c3cccc4[nH]cc(c34)C[C@@H]21 | -4.9% | . | -2.1% | -9.6% | -0.5% | -6.1%
O=C(CSc1nnc(Cc2csc(Nc3cccc(Cl)c3)n2)o1)N1CCc2ccccc21 | 6.6% | 14.5* | -2.6% | -1.4% | -7.2% | -18.3%
C[C@H](O)[C@H](O)[C@@H](O)c1cnc2nc(N)[nH]c(=O)c2n1 | 2.2% | . | . | -4.0% | . | .
O=C(CSc1nnc(-c2cc3ccccc3cc2O)n1Cc1ccco1)c1ccc(F)cc1 | 32.7% | >76.9 | -3.3% | . | -6.7% | -61.3%
CCN(CC)CCCNC(=O)c1ccc(Cc2nc3ccccc3[nH]2)cc1 | -19.1% | . | -1.3% | -4.3% | -0.9% | .
CCCC(c1nnnn1Cc1ccco1)N1CCN(C2CCCC2)CC1 (stereo not given) | 15.8µM* | >76.9 | 0.5% | ? | 0.1% | -24.4%
Cc1ccc(CCNC(=O)C2CCN(S(=O)(=O)c3ccc4c(c3)CCC(=O)N4)CC2)cc1 | -0.4% | . | -2.8% | 0.0% | -1.5% | 5.7%
CCOC(=O)c1c(NC(=O)Cc2cccs2)sc(C)c1C | 25.1µM* | . | -9.7% | ? | -3.6% | ?
Cc1cc(C)c(OCC(=O)Nc2ccccc2N2CCOCC2)c(C)c1 | ? | . | -3.3% | ? | 1.2% | -21.3%
CCc1cccc(NC(=O)CS(=O)Cc2nc(-c3ccc(C)cc3)oc2C)c1 (stereo not given) | 15.5% | . | -6.5% | . | -1.6% | 31.6µM*
O=C(O)CN(CCN(CC(=O)O)CC(=O)O)CC(=O)O.[Mn] | -9.0%[11.4 µM] | . | -1.5%[11.5 µM] | 24.0%[11.4 µM] | 0.2%[11.5 µM] | -4.4%[11.5 µM]
CCCCCCCC/C=C\CCCCCCCC(N)=O | -0.9% | . | 0.2% | -0.8% | -2.2% | 10.1%
CSc1nnc2c3ccccc3n(Cc3ccccc3)c2n1 | 20µM* | >76.9 | -1.8% | ? | -1.8% | -14.3%
Cc1nc2cnc(N3CCN(C)CC3)nc2n(CCc2ccccc2)c1=O | ? | . | -14.6% | ? | -9.4% | -25.9%
O=C(CSc1ncc(-c2ccccc2)n1-c1ccccc1)NCc1ccco1 | 31.6µM* | >76.9 | -1.3% | ? | 1.8% | -15.4%
CC1(C)O[C@@H]2C[C@H]3[C@H]4C[C@H](F)C5=CC(=O)C=C[C@@]5(C)[C@@H]4[C@H](O)C[C@]3(C)[C@]2(C(=O)CO)O1 | 0.0%[25.6 µM] | . | 2.4%[25.7 µM] | -5.1%[25.6 µM] | -5.9%[25.7 µM] | 7.6%[25.7 µM]
c1ccc(N2CCN(Cc3ccsc3)CC2)nc1 | 7.9%[11.4 µM] | . | 1.0% | 4.6%[11.4 µM] | -1.7% | 3.4%
CC(=O)OCC(=O)[C@@]12OC(C)(C)O[C@@H]1C[C@H]1[C@H]3C[C@H](F)C4=CC(=O)C=C[C@@]4(C)[C@]3(F)[C@H](O)C[C@@]12C | -1.0%[25.6 µM] | . | 0.0%[25.7 µM] | -5.7%[25.6 µM] | -0.4%[25.7 µM] | 5.3%[25.7 µM]
Cc1ccc(C(=O)C2CCN(CC(=O)Nc3ccc(N(C)C)cc3)CC2)cc1 | -13.8% | . | -0.4% | -13.2% | -1.5% | 15.8µM*
Nc1ccc(Cl)cc1[N+](=O)[O-] | 29.9% | . | -0.1% | -0.9% | 0.7% | -18.4%
Cc1cccc(Nc2nc(N)nc(CN3CCN(c4ccccc4)CC3)n2)c1 | 16.6% | 4.34* | -1.9% | 5.4% | -1.4% | -23.7%
SMILES | HEK293 cAMP ctrl | GBA activity | Casp7 inh | TSHR agonist | Casp1 inh | ERK AVP block
CCc1c(O)nc(SCc2ccccc2)n(C(C)CC)c1=O (stereo not given) | 25.1µM* | . | -1.6% | ? | -3.3% | 15.3%
CCCC1c2c(ccc3ccccc23)Oc2ccc3ccccc3c21 | 6.6%[11.4 µM] | . | -0.2%[11.5 µM] | 1.4%[11.4 µM] | 1.1%[11.5 µM] | 2.4%[11.5 µM]
CCO[Si](CCCN)(OCC)OCC | 23.1% | . | -1.2% | 2.7% | 1.5% | 21.9%
CCCCn1c(NCc2ccccc2O)nc2ccccc21 | 13.8% | . | -1.5% | 23.8% | -1.4% | 25.1µM*
O=C(Nc1ccccc1Cl)N1CCN(c2ccc3nnc(-c4ccccc4)n3n2)CC1 | 3.4% | . | -14.2% | -0.9% | -3.8% | -17.0%
CC(=O)N(C(C)=O)c1ncc2c([nH]c3ccccc32)c1C#N | 25.1µM* | . | 1.0% | ? | -1.3% | -2.7%
CS(=O)(=O)Nc1cccc(-c2nc(NC3CC3)c3ccccc3n2)c1 | 0.1% | . | -5.7% | 15.3% | -5.6% | -21.8%
Cc1cc(-c2nnco2)c(C)n1-c1ccc(F)cc1 | 15.8µM* | >76.9 | -2.5% | ? | 0.5% | ?
CCn1c2ccccc2c2nc3ccccc3nc21 | ? | . | ? | ? | . | -7.7%
Cc1cc(C)n(-c2ccc(C(=O)OCc3nnc(-c4ccccc4)o3)cc2)n1 | 31.6µM* | >76.9 | -3.9% | ? | 0.1% | ?
CCOc1ccccc1C(=O)Nc1cc(OC)ccc1OC | 25.1µM* | . | 0.4% | ? | -9.0% | .
CCC(=O)N1CCN(c2ccccc2NC(=O)COc2cc(C)ccc2C(C)C)CC1 | 15.8µM* | >76.9 | -8.5% | ? | -1.6% | -8.5%
COc1ccc(CNc2ncncc2-c2cccc(C#N)c2)c(OC)c1 | ? | . | -3.8% | ? | -3.9% | ?
C=CCCCCCC | 2.5% | . | 2.3% | ? | -0.1% | -7.1%
O=c1c2ccccc2nnn1CSc1nc2cc(Cl)ccc2c(=O)n1Cc1ccco1 | 2µM* | >76.9 | -2.2% | ? | 1.8% | 14.9%
COc1cccc(NC(=O)CCN2CCN(c3ccccc3F)CC2)c1 | 25.1µM* | . | -1.1% | ? | -0.8% | .
COC(=O)C1(Cc2ccccc2)C2c3cc(C(=O)N4CCCC4)n(Cc4ccc(OC(F)(F)F)cc4)c3CC2CN1C(=O)c1ccccc1 (stereo not given) | 1.26µM* | . | -5.0% | ? | 0.0% | 4.6%
CCCCn1c(NC(=O)CC)c(C#N)c2nc3ccccc3nc21 | 25.1µM* | >76.9 | ? | ? | . | -27.5%
C=CC1=C(C)C2=Cc3c(C=C)c(C)c4[n]3[Sn+2][n]3c(c(C)c(CCC(=O)O)c3=CC3=NC(=C4)C(C)=C3CCC(=O)O)=CC1=N2 | 2.2% | . | -17.4% | 1.6% | -2.7% | -22.3%
